Test results from PubChem BioAssay AID1159580 (chemical genetic matrix, 2015).
About 2,000 (36%) of roughly 5,500 compounds were called active. Another 18% or so got no clear call; they are omitted. Rule as the data show it: active = normalized growth mostly below about 0.91 (no sharp cut-off); inconclusive = no clear call, values can overlap the other calls; inactive = mostly above about 0.92. The list shows a part of the results.

Assay: chemical genetic growth profiling, strain panel (AID 1159580);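 also: tested at 20 µM; growth read once vehicle control cultures reached saturation at 30 °C; 1 = growth at the plate median or of vehicle wells; lower values mean less growth of the strain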
Settings: S. cerevisiae deletion strains, growth OD

Measured: normalized growth

CC(=O)Oc1c(-c2ccccc2)oc2c(CC=C(C)C)c3c(c(OC(C)=O)c2c1=O)C=CC(C)(C)O3
inactive: locus YAL021C, strain ccr4, hits give low values 1.06 | locus YAL026C, strain drs2, hits give low values 1.02 | locus YBL061C, strain skt5, hits give low values 1 | locus YBR009C, strain hhf1, hits give low values 1.09 | locus YBR021W, strain FUR4, hits give low values 1.05 | locus YBR023C, strain chs3, hits give low values 1.01 | locus YBR171W, strain sec66, hits give low values 1.01 | locus YBR229C, strain ROT2, hits give low values 0.923 | locus YBR231C, strain swc5, hits give low values 1.02 | locus YBR279W, strain paf1, hits give low values 0.995 | locus YCL011C, strain gbp2, hits give low values 1.09 | locus YCL016C, strain dcc1, hits give low values 1.05 | locus YCL029C, strain bik1, hits give low values 1.01 | locus YCL061C, strain MRC1, hits give low values 1.02 | locus YCL069W, strain vba3, hits give low values 1.01 | locus YCR088W, strain abp1, hits give low values 1.01 | locus YDL005C, strain med2, hits give low values 1.01 | locus YDL035C, strain GPR1, hits give low values 0.875 | locus YDL074C, strain BRE1, hits give low values 0.93 | locus YDL101C, strain DUN1, hits give low values 0.944 | locus YDL185W, strain tfp1, hits give low values 1.07 | locus YDL192W, strain arf1, hits give low values 1.01 | locus YDR001C, strain nth1, hits give low values 1.01 | locus YDR069C, strain doa4, hits give low values 1.01 | locus YDR137W, strain rgp1, hits give low values 1.03 | locus YDR159W, strain sac3, hits give low values 0.982 | locus YDR195W, strain ref2 0.986 | locus YDR297W, strain sur2, hits give low values 1.04 | locus YDR318W, strain mcm21, hits give low values 0.995 | locus YDR334W, strain swr1, hits give low values 1 | locus YDR335W, strain msn5, hits give low values 1.02 | locus YDR388W, hits give low values 1.05 | locus YDR392W, strain spt3, hits give low values 0.955 | locus YEL003W, strain gim4, hits give low values 1.03 | locus YEL037C, strain rad23, hits give low values 1.01 | locus YEL061C, strain CIN8 (second series), hits give low values 1.01 | locus YER111C, strain swi4, hits give low values 1 | locus YER155C, strain BEM2 (second series), hits give low values 1.05 | locus YER155C, strain BEM2, hits give low values 1 | locus YER167W, strain BCK2, hits give low values 0.917 | locus YFR010W, strain ubp6, hits give low values 1 | locus YGL078C, strain dbp3, hits give low values 1.04 | locus YGL086W, strain mad1, hits give low values 0.993 | locus YGL167C, strain pmr1, hits give low values 0.993 | locus YGL173C, strain kem1, hits give low values 0.998 | locus YGL227W, strain vid30, hits give low values 1.01 | locus YGL240W, strain doc1, hits give low values 1 | locus YGL253W, strain hxk2, hits give low values 0.981 | locus YGR078C, strain PAC10, hits give low values 0.898 | locus YGR135W, strain pre9, hits give low values 1.1 | locus YHR013C, strain ard1, hits give low values 0.989 | locus YHR027C, strain rpn1, hits give low values 1.06 | locus YHR079C, strain IRE1 (second series), hits give low values 1.06 | locus YHR142W, strain chs7, hits give low values 1.03 | locus YIL125W, strain kgd1, hits give low values 1.03 | locus YIR030C, strain dcg1, hits give low values 1.06 | locus YJL092W, strain hpr5, hits give low values 1.01 | locus YJL095W, strain BCK1, hits give low values 0.926 | locus YJL115W, strain asf1, hits give low values 1 | locus YJL129C, strain trk1, hits give low values 1.02 | locus YJL134W, strain LCB3, hits give low values 0.948 | locus YJL154C, strain vps35, hits give low values 1.02 | locus YJL164C, strain tpk1, hits give low values 1.03 | locus YJL166W, strain qcr8, hits give low values 1.04 | locus YJL168C, strain set2, hits give low values 1.03 | locus YJL187C, strain SWE1 (second series), hits give low values 0.885 | locus YJL187C, strain SWE1, hits give low values 1.05 | locus YKL009W, strain mrt4, hits give low values 1.04 | locus YKL068W, hits give low values 1.01 | locus YKL085W, strain MDH1 (second series), hits give low values 1 | locus YKL085W, strain MDH1, hits give low values 1 | locus YKL160W, strain elf1, hits give low values 1 | locus YKR026C, strain gcn3, hits give low values 1 | locus YLL001W, strain dnm1, hits give low values 0.976 | locus YLR027C, strain aat2, hits give low values 1.03 | locus YLR039C, strain RIC1, hits give low values 0.891 | locus YLR102C, strain apc9, hits give low values 1.06 | locus YLR221C, strain rsa3, hits give low values 1.04 | locus YLR258W, strain gsy2, hits give low values 1.03 | locus YLR262C, strain YPT6 (second series), hits give low values 1.02 | locus YLR262C, strain YPT6, hits give low values 0.874 | locus YLR268W, strain sec22, hits give low values 1.05 | locus YLR320W, strain mms22, hits give low values 0.999 | locus YLR330W, strain CHS5, hits give low values 0.924 | locus YLR342W, strain FKS1, hits give low values 1.05 | locus YLR357W, strain rsc2, hits give low values 0.992 | locus YLR370C, strain arc18, hits give low values 1.01 | locus YLR371W, strain rom2, hits give low values 1.01 | locus YML120C, strain ndi1, hits give low values 1.07 | locus YMR058W, strain fet3, hits give low values 1.02 | locus YMR125W, strain sto1, hits give low values 1.02 | locus YMR205C, strain PFK2, hits give low values 1.01 | locus YMR223W, strain ubp8, hits give low values 1.05 | locus YMR231W, strain pep5, hits give low values 1 | locus YMR307W, strain GAS1, hits give low values 0.818 | locus YNL067W, strain RPL9B, hits give low values 0.988 | locus YNL071W, strain lat1, hits give low values 1.02 | locus YNL209W, strain ssb2, hits give low values 1.05 | locus YNL233W, strain BNI4, hits give low values 0.915 | locus YNL248C, strain rpa49, hits give low values 0.984 | locus YNL250W, strain rad50, hits give low values 1.03 | locus YNL271C, strain bni1, hits give low values 1.04 | locus YNL298W, strain CLA4, hits give low values 1.04 | locus YNL307C, strain MCK1, hits give low values 1.03 | locus YNL322C, strain KRE1 (second series), hits give low values 1.05 | locus YNR049C, strain mso1, hits give low values 1.01 | locus YNR052C, strain pop2, hits give low values 1.07 | locus YOL012C, strain htz1 0.869 | locus YOR001W, strain rrp6, hits give low values 1.01 | locus YOR069W, strain VPS5, hits give low values 0.935 | locus YOR080W, strain dia2, hits give low values 1.03 | locus YOR083W, strain WHI5, hits give low values 1.06 | locus YOR106W, strain vam3, hits give low values 1.08 | locus YOR184W, strain ser1, hits give low values 1.07 | locus YOR265W, strain rbl2, hits give low values 1.05 | locus YOR270C, strain vph1, hits give low values 0.972 | locus YOR290C, strain snf2, hits give low values 1.03 | locus YOR316C, strain cot1, hits give low values 1.07 | locus YPL051W, strain arl3, hits give low values 0.976 | locus YPL078C, strain atp4, hits give low values 1.03 | locus YPL106C, strain sse1, hits give low values 1.02 | locus YPR119W, strain clb2, hits give low values 1.05 | locus YPR167C, strain met16, hits give low values 1 | strain wtn01, hits give low values 1.03
active: locus YAL030W, strain snc1, hits give low values 1.09 [resistant] | locus YDL040C, strain nat1, hits give low values 1.09 [resistant] | locus YDR101C, strain arx1, hits give low values 1.09 [resistant] | locus YDR162C, strain NBP2, hits give low values 0.828 | locus YDR502C, strain sam2, hits give low values 1.11 [resistant] | locus YER015W, strain faa2, hits give low values 1.08 [resistant] | locus YER016W, strain bim1, hits give low values 1.1 [resistant] | locus YER110C, hits give low values 1.11 [resistant] | locus YGL248W, strain PDE1, hits give low values 0.845 | locus YGR252W, strain gcn5, hits give low values 1.59 [resistant] | locus YHR094C, strain hxt1, hits give low values 1.16 [resistant] | locus YHR129C, strain ARP1, hits give low values 0.881 | locus YHR200W, strain rpn10, hits give low values 1.09 [resistant] | locus YIL066C, strain RNR3, hits give low values 0.788 | locus YIL073C, strain SPO22, hits give low values 0.586 | locus YJL095W, strain BCK1 (second series), hits give low values 1.09 [resistant] | locus YKL190W, strain CNB1, hits give low values 0.906 | locus YKR001C, strain vps1, hits give low values 1.21 [resistant] | locus YKR091W, strain srl3, hits give low values 1.14 [resistant] | locus YLL026W, hits give low values 1.07 [resistant] | locus YLL041C, strain sdh2, hits give low values 1.09 [resistant] | locus YLR058C, strain SHM2, hits give low values 0.891 | locus YLR384C, strain iki3, hits give low values 1.1 [resistant] | locus YLR418C, strain cdc73, hits give low values 1.17 [resistant] | locus YML016C, strain PPZ1, hits give low values 0.874 | locus YML032C, strain rad52, hits give low values 1.14 [resistant] | locus YML124C, strain tub3, hits give low values 1.07 [resistant] | locus YMR078C, strain ctf18, hits give low values 1.14 [resistant] | locus YMR129W, hits give low values 1.12 [resistant] | locus YOL147C, strain pex11, hits give low values 1.09 [resistant] | locus YOR061W, strain CKA2, hits give low values 0.782 | locus YOR070C, strain gyp1, hits give low values 1.16 [resistant] | locus YOR136W, strain idh2, hits give low values 1.11 [resistant] | locus YOR144C, strain elg1, hits give low values 1.08 [resistant] | locus YPL240C, strain hsp82, hits give low values 1.1 [resistant] | locus YPR141C, strain kar3, hits give low values 1.09 [resistant] | locus YPR163C, strain tif3, hits give low values 1.14 [resistant]
